# Rows were chosen to be rich in hits. Some 1.2% of all compounds tested hit in one or more screens of this group.
# NALP1 inh: inhibitors of NALP1 inflammasome in yeast; S. cerevisiae NALP1/ASC/caspase-1 growth, X-gal OD620, 72 h; AID 2071; 280,000 compounds, 0.61% hits; inhibition, % at 10 µM; in the data active means inhibition mostly above about 24%, no sharp cut-off; inactive means mostly below about 32%
# APOBEC3G inh: APOBEC3G (human) deaminase inhibition | Q9HC16 | recombinant A3G, ssDNA deamination FAM/TAMRA fluorescence | inhibition, % at 20 µM | 330,000 compounds, 0.28% hits | AID 493012;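 active means inhibition of at least 40% at 20 µM, with no more than 30% in the related APOBEC3A deaminase screen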;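 further: plate controls were DMSO wells with A3G for no effect and wells lacking A3G enzyme for full effect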
# PolyA inh: inhibitors of polyadenylation in S. cerevisiae; S. cerevisiae SKY197-pL101 polyadenylation reporter, beta-gal luminescence; efflux-impaired pdr1/pdr3 knockout yeast; score 100 = 6 SD above DMSO; activity score, % at 12 µM; 300,000 compounds, 0.02% hits;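 active means lowest replicate activity score at least 50, where 100 means six control SD above control mean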;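 further: yeast exposed to compound for 9 h at 30 °C; higher score means more reporter readthrough which indicates perturbed polyadenylation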
# APOBEC3A inh: human APOBEC3A DNA deaminase inhibition | recombinant A3A, FAM/TAMRA ssDNA deamination fluorescence | inhibition, % at 20 µM | 330,000 compounds, 0.41% hits | AID 493011 | P31941;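 active means at least 40% inhibition at 20 µM here, with at most 30% in a related deaminase screen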;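 further: plate controls were A3A with DMSO for no effect and wells lacking A3A enzyme for full effect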
# Target sequence (P31941 whole entry, looked up): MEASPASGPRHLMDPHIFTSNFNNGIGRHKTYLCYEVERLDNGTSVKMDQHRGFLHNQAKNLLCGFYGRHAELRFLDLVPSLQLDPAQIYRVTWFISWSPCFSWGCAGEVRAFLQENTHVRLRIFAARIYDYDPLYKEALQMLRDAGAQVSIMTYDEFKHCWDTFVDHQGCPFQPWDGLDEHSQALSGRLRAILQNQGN
# APOBEC3G confirm: APOBEC3G (human) deaminase inhibition, confirmed. recombinant A3G ssDNA deaminase, UDG/FAM-TAMRA fluorescence. 890 compounds, 72% hits. shares compounds with APOBEC3G inh. inhibition, % at 20 µM. AID 493152;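 active means inhibition reaching a set limit in any replicate at 20 µM, the limit being 80% of the first screen's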
# UDG ctr A3G: inhibits E. coli UDG, flagging false APOBEC3G inhibitors; 710 tested, under 10 active; UDG counterscreen, FAM/TAMRA oligo fluorescence; shares compounds with APOBEC3G inh; inhibition, % at 20 µM;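 active means compounds giving 40% or more inhibition at 20 µM in any one of the three replicates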;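 further: plate controls were DMSO wells with UDG and oligo for no effect and DMSO wells lacking both for full effect; inhibitors lower the FAM signal released by uracil excision and alkaline cleavage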
# Target sequence (P12295 whole entry, looked up): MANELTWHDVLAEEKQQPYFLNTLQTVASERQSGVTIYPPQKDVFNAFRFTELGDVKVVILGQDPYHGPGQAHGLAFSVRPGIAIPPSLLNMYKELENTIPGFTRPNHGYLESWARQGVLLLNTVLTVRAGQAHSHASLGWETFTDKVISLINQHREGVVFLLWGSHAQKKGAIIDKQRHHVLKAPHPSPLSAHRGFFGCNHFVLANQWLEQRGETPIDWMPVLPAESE
# An asterisk follows results filed as active; ? = inconclusive; / = no result shown.
SMILES,NALP1 inh,APOBEC3G inh,PolyA inh,APOBEC3A inh,APOBEC3G confirm,UDG ctr A3G
Cc1nnc(NCCc2ccccc2)c2ccccc12,6.2,-3.7,34.9,0.3,/,/
Cc1[nH]c2ccccc2c1C(=O)COc1ccccc1,-1.3,-4.4,-7.2,0.1,/,/
O=C(O)C1CC(c2ccc(F)cc2)=NO1 (stereo not given),-0.1,73.6*,6.4,23.2,72.9*,2.7
COc1ccc(-c2nc3ccccc3c(=O)n2NC(=S)N(C)C)cc1,36.0,52.5*,-3.0,-1.5,64.1*,5.3
COc1ccccc1/C=c1\sc2nc(-c3ccco3)nn2c1=O,/,76.7,3.6,97.6,/,/
CC(C)CSc1n[nH]c(=S)s1,-10.6,42.1*,10.1,-3.0,90.5*,5.0
Cc1ccc(N=c2ssnc2Cl)cc1,8.1,73.3*,-4.3,4.7,75.3*,-3.3
CC(C)CN(C(=O)CSc1nc(N)cc(N)n1)C1CCS(=O)(=O)C1 (stereo not given),/,-10.8,/,-4.0,/,/
O=C(NC1CCCCCC1)C(=S)N1CCOCC1,3.1,54.3*,5.5,5.3,44.1*,1.1
N#CC(c1nc2ccccc2nc1N1CCCC1)S(=O)(=O)c1cccs1 (stereo not given),-23.6,51.1*,-2.5,-2.2,5.1,0.1
COCCCN(Cc1ccco1)C(=O)Cn1ncc2c(=O)oc3ccc(C)cc3c21,/,0.9,0.7,-0.6,/,/
CCC(=O)NC(=S)NNC(=O)c1ccccc1[N+](=O)[O-],-4.6,61.3*,11.1,-5.4,1.6,-5.3
S=c1[nH]c(-c2ccccc2)cn1/N=C/c1ccncc1,-6.8,55.6*,-4.1,-17.3,71.0*,-0.4
Nc1nc2cc(S(=O)(=O)N3CCOCC3)ccc2o1,/,45.9*,/,1.9,43.1*,-4.8
CCn1c(-c2ccc(C)cc2)n[nH]c1=S,6.6,51.3*,-0.1,2.5,29.5,/
N#CCSc1nnc(-c2c[nH]c3ccccc23)o1,12.1,-5.1,-1.8,-8.4,/,/
CC(Oc1ccc2c3c(c(=O)oc2c1)CCCC3)C(=O)NCCN1CCOCC1 (stereo not given),4.5,72.7*,3.3,-4.1,-2.3,0.7
S=c1[nH]c2cc(Br)cnc2[nH]1,-16.8,56.0*,?,0.9,68.2*,-3.9
CCCCN(C)C(=S)Nc1ccc(Oc2ccccc2)cc1,28.6,-3.9,-2.1,-1.5,/,/
CCn1c(-c2csc(C(C)C)c2)n[nH]c1=S,9.5,50.9*,-12.6,1.6,0.4,/
C[C@H](NC(N)=O)C(=O)Nc1ccc(N2CCOCC2)c(S(=O)(=O)Nc2ccc(Cl)cc2)c1,/,46.4*,/,-1.9,30.4*,3.3
CCOC(=O)c1c(N)nn(C(=O)CC)c1-c1ccccc1,-7.2,-0.8,-5.4,-1.8,/,/
O=C(NCCCc1ccccc1)[C@@H]1Cc2ccccc2CN1,6.2,61.7*,12.7,-6.4,20.0*,4.5
CCOC(=O)c1[nH]c2c(c1C)C(=O)CC(c1ccco1)C2 (stereo not given),27.8,11.3,10.2,39.6,/,/
COc1ccc(N(CC(=O)NCC2CCCO2)S(=O)(=O)c2ccccc2)cc1OC (stereo not given),1.2,-3.7,-0.1,2.3,/,/
SMILES,NALP1 inh,APOBEC3G inh,PolyA inh,APOBEC3A inh,APOBEC3G confirm,UDG ctr A3G
O=C(O)CCCC(=O)Nc1ccccc1SCCS(=O)(=O)c1ccc(Cl)cc1,7.5,/,-0.6,/,/,/
CCOc1ccccc1N1C(=O)CC(Sc2n[nH]c(-c3ccccc3)n2)C1=O (stereo not given),37.2,58.2*,-16.4,-1.6,66.2*,0.1
CC(=O)Nc1ccc(S(=O)(=O)NNc2cccc(C)c2)cc1,6.8,60.9*,18.5,3.0,61.7*,-2.8
CC[N+]1(C)[C@@H]2CC[C@H]1CC(OC(=O)[C@H]1CCC(C(=O)OC3C[C@H]4CC[C@@H](C3)[N+]4(C)CC)(c3ccccc3)c3ccccc31)C2 (stereo not given in full),/,-2.9,/,-0.1,/,/
O=C(Nc1nnc(-c2ccco2)s1)C1CCCCC1,27.0,56.5*,2.5,-1.6,-3.3,1.1
CCOc1ccc2nc(NC(=S)N(C)C)sc2c1,-11.2,46.7*,-21.2,-1.8,54.6*,-0.9
CCCCc1c(O)nc(SCC(=O)O)[nH]c1=O,-3.4,-8.8,2.3,-4.3,/,/
COc1ccccc1NC(=O)C(C)OC(=O)CC1CCCCC1 (stereo not given),/,-0.7,/,-3.4,/,/
O=C(O)c1ccc(-n2c(-c3ccc(Br)cc3)n[nH]c2=S)cc1,-10.2,44.2*,19.4,-6.2,65.4*,-1.7
COc1cccc2cc(-c3ccnc(N)n3)oc12,9.9,-4.0,-0.5,2.1,/,/
O=C(CC1Sc2ncnn2C1=O)Nc1ccc(Br)cc1 (stereo not given),85.0*,41.3*,-0.5,-0.8,69.7*,-3.4
S=c1[nH]nc(-c2ccco2)n1/N=C/c1cccs1,21.4,61.6*,-17.6,-1.1,80.7*,-2.2
CC(=O)N1CCN(c2ccc(S(=O)(=O)N3CCCCC3)cn2)CC1,11.3,-14.4,-2.3,-1.3,/,/
Cc1ccccc1CS(=O)(=O)c1cnc2ccccc2n1,17.4,-4.0,8.5,0.6,/,/
Cc1cccc(NC(=O)CSc2ncnc3nc[nH]c23)c1C,4.8,8.2,9.5,34.3,/,/
Cc1cc(=O)oc2cc(NC(=O)C3CCCC3)ccc12,3.0,56.8*,7.8,-1.6,4.0,3.7
O=C(Nc1ccc(N2CCOCC2)c(S(=O)(=O)Nc2ccc(Cl)cc2)c1)c1ccc(=O)[nH]n1,/,7.9,/,37.5,/,/
Nc1ccc2nc(SCC(=O)N3CCN(c4ccccc4)CC3)sc2c1,/,3.9,-7.5,31.9,/,/
Cc1ccc(C)c(NC(=O)c2ccc3ccccc3n2)c1,6.0,-3.8,-22.1,-3.0,/,/
COc1ccc2c(COC(=O)CCS(=O)(=O)c3ccc(C)cc3)cc(=O)oc2c1,/,-4.4,-10.9,-5.1,/,/
O=C(O)CC/C(=N/Nc1ncc(C(F)(F)F)cc1Cl)C(=O)O,14.7,-3.3,13.9,-2.0,/,/
Cc1ccc(OCCC(=O)OCC(=O)N2CCN(S(=O)(=O)c3ccc(C)cc3C)CC2)cc1,/,-6.6,4.1,2.6,/,/
CCC(C)(C)c1nnc(NC(=O)C2CCN(C(=O)c3ccco3)CC2)s1,-13.9,67.3*,4.4,3.4,80.5*,-2.3
CCCCCc1ccc(-c2ccc(/C=C/C(=O)O)cc2)nc1,-16.5,88.8*,-52.7,0.3,-4.3,/
O=C(NC1CCCCCCC1)c1ccccc1O,19.3,12.6,-18.4,-2.3,/,/
CCC(CC)c1nnc(NC(=O)COc2ccc3c(c2)OCO3)s1,-2.8,45.1*,18.7,3.0,47.1*,-0.1
CCN(CC)C1=CC(=[N+]2CCCC2)CC(C)(C)C1,22.9,46.3,-5.8,53.9,/,/
CCn1c(SCC(=O)Nc2ccc(OC)c(OC)c2)nnc1-c1ccco1,-2.7,43.2*,5.2,-3.6,-4.9,-4.2
Oc1cccc2cc3cccc(O)c3c(O)c12,-3.7,55.0*,-15.5,13.3,61.8*,-1.7
O=C(COc1ccc(C(=O)NCc2cccnc2)cc1)Nc1cccc(C(F)(F)F)c1,/,-3.2,13.7,2.3,/,/

# Source: PubChem (several laboratories)
